Measured values from PubChem BioAssay.
Calls of active or inactive are those of the source.

What was measured:
[1] = binders of probe aFSTL3 on microarray, primary screen, stem cell growth factor project, biochemical, small-molecule microarray, fluorescence 635/667 (AID 1064); settings: higher = more signal;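 also: measures binding of the biotinylated anti-FSTL3 antibody to printed compounds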
[2] = binders from COS7 lysate, DM2A8 probe, primary screen, torsin A project, cell lysate, small-molecule microarray, fluorescence 635/667 (AID 1065); settings: higher = more signal, COS7 lysate expressing mutant human TOR1A
[3] = binders of probe aFGF2 on microarray, primary screen, stem cell growth factor project, biochemical, small-molecule microarray, fluorescence 635/667 (AID 1067); settings: higher = more signal;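 also: measures binding of biotinylated aFGF2 protein to printed compounds on slides; z-score merges feature fluorescence and signal-to-noise across triplicate slides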
[4] = binders of probe aFGF10 on microarray, primary screen, stem cell growth factor project, biochemical, small-molecule microarray, fluorescence 635/667 (AID 1071); settings: higher = more signal;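 also: score merges 667 nm spot intensity and signal to noise from triplicate slides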
[5] = target: Neurogenic locus notch homolog protein 2 (Homo sapiens) (UniProt Q04721); experiment: Notch2 binders on small-molecule microarrays, primary screen, biochemical, small-molecule microarray, 635 nm fluorescence, stem cell growth factors (AID 1073); settings: Notch2 binding, higher = more signal
Neurogenic locus notch homolog protein 2 (Homo sapiens), sequence (Q04721 whole entry, looked up, canonical isoform): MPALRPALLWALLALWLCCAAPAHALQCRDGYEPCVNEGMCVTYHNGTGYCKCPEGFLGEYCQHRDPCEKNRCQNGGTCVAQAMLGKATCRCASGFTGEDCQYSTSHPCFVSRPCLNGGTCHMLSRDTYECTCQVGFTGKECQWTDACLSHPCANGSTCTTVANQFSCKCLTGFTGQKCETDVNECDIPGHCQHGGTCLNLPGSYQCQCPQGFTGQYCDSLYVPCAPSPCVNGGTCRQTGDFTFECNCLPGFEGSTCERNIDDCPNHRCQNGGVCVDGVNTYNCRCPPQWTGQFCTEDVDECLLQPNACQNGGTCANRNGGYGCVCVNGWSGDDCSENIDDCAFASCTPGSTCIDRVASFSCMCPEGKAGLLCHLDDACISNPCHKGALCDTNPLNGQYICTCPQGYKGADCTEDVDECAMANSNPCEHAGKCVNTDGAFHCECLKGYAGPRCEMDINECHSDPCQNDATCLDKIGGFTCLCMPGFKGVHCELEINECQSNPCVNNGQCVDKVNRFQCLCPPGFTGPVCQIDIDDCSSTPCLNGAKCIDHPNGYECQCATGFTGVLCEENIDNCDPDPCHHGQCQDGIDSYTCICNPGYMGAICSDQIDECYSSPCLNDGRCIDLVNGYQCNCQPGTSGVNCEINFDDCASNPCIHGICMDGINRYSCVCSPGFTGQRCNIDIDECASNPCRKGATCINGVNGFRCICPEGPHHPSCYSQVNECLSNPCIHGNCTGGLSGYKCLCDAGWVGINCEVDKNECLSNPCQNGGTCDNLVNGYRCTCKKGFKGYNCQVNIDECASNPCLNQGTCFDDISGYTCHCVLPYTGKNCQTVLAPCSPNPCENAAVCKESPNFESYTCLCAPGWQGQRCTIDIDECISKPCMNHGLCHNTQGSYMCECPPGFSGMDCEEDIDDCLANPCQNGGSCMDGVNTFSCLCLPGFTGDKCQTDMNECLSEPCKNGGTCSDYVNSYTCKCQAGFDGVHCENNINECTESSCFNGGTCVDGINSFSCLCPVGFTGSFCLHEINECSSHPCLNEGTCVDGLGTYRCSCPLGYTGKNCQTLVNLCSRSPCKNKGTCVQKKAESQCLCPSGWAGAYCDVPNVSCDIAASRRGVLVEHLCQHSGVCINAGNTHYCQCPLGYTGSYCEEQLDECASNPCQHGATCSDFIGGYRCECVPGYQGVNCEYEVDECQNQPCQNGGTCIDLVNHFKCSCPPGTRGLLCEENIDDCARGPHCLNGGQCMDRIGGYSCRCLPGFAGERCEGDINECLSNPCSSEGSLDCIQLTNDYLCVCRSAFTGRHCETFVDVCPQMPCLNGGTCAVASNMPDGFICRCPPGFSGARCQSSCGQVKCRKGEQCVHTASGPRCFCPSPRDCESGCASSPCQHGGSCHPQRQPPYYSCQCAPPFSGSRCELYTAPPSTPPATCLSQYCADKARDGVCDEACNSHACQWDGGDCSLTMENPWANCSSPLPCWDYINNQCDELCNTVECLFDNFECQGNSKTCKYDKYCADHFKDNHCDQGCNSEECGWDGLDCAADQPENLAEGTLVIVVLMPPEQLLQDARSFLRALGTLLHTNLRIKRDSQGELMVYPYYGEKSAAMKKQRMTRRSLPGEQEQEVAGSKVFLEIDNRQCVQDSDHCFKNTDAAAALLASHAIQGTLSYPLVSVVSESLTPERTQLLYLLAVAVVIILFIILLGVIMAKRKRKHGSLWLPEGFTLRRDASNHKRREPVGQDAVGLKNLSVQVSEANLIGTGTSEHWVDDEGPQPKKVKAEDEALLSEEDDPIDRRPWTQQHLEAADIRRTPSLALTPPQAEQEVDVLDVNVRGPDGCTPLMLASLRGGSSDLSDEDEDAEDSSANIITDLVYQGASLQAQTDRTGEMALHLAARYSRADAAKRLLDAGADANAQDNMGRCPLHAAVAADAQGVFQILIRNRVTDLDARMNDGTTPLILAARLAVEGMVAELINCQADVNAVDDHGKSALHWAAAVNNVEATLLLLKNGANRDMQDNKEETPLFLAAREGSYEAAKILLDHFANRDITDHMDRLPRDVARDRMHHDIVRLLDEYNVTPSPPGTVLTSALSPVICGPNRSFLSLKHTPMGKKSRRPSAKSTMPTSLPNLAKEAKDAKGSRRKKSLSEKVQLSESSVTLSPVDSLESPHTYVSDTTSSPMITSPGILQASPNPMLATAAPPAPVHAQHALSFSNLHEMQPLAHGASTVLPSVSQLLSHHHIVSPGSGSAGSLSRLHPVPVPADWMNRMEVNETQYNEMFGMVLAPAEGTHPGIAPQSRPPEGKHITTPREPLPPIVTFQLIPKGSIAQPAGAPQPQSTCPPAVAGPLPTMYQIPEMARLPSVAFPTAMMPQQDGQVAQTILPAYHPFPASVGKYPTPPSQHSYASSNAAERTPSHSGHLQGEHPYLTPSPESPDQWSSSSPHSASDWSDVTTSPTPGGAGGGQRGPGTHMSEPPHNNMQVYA

[6] = target: Pro-neuregulin-1, membrane-bound isoform (Homo sapiens) (UniProt Q02297); experiment: NRG1 binders on small-molecule microarrays, primary screen, psychiatric disease protein project, biochemical, small-molecule microarray, fluorescence 635/667 (AID 1075); settings: NRG1 binding, 635 nm fluorescence, higher = more signal;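 also: score combines 667 nm spot fluorescence with signal to noise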
Pro-neuregulin-1, membrane-bound isoform (Homo sapiens), sequence (Q02297 whole entry, looked up, the tested form may be a part, canonical isoform): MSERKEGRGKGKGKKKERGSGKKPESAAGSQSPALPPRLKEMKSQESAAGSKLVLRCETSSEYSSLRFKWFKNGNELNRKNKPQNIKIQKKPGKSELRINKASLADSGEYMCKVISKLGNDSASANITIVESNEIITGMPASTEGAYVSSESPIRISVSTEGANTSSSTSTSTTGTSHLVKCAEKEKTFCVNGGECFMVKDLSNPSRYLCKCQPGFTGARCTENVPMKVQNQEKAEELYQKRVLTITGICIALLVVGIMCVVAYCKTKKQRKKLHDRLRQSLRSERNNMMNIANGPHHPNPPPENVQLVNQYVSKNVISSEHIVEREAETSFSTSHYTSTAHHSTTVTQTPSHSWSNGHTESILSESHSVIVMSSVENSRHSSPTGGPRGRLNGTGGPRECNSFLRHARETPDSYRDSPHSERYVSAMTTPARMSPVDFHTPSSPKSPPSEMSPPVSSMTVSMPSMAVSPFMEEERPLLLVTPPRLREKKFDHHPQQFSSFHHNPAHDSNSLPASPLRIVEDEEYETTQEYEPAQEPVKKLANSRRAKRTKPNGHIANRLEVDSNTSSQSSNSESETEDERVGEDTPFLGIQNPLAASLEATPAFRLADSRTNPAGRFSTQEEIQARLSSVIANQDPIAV

[7] = test system: Neuregulin-1 EGF-like domain; experiment: binders of neuregulin-1 EGF-like domain, primary screen, biochemical, small-molecule microarray, 635 nm fluorescence (AID 1081); settings: small-molecule microarray binding, higher = more signal;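 also: binding of the protein to compounds printed on small-molecule microarray slides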
[8] = FRG1 promoter luciferase signal modulators, primary screen, FRG1 inhibition for FSHD, cell-based, C2C12 myotubes, firefly/Renilla luciferase, luminescence (AID 1084); settings: higher = more signal, called active from +8 up or from −8 down
[9] = binders of probe aFST on microarray, primary screen, stem cell growth factor project, biochemical, small-molecule microarray, fluorescence 635/667 (AID 1086); settings: higher = more signal;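 also: score merges 667 nm fluorescence with signal-to-noise of each printed compound spot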
[10] = binders of probe aHhip on microarray, primary screen, stem cell growth factor project, biochemical, small-molecule microarray, fluorescence 635/667 (AID 1087); settings: higher = more signal;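 also: score merges spot fluorescence at 667nm with spot signal to noise ratio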

Compound | composite z-score [1] | composite z-score [2] | composite z-score [3] | composite z-score [4] | composite z-score [5] | composite z-score [6] | composite z-score [7] | z-score [8] | composite z-score [9] | composite z-score [10]
COc1cccc(C[C@H]2C[C@@H](CO[Si](C(C)C)(C(C)C)C(C)C)N3C(=O)[C@@]4(C(C)=O)O[C@@]23[C@@H]2C(=O)N(C)C(=O)[C@@H]24)c1 | -0.43 | 0.199 | -0.0697 | 0.933 | 1.16 | 1.01 | 0.93 | -1.14 (inactive) | 0.307 | 0.113
C=CCOC(=O)[C@H]1[C@@H]2C(=O)O[C@@H](c3ccccc3)[C@@H](c3ccccc3)N2[C@@H](c2ccc(OCCOC(=O)[C@@H]3C[C@@H]4C(=O)N[C@@H](CC(C)C)C(=O)N4[C@@H]3c3ccc(O)cc3)cc2)[C@]12C(=O)Nc1ccc(I)cc12 | -0.185 | 0.246 | -0.158 | -0.0479 | 0.672 | 1.33 | 1.29 | -1.13 (inactive) | -0.0054 | 0.15
CCCCN1CC=CC23O[C@@H]4C=CCOC(=O)[C@@H]4[C@H]2C(=O)N(CCO)[C@@H]3C1=O (stereo not given in full) | 1.37 | 0.0339 | -0.168 | -1.03 | -1.39 | 0.332 | 0.695 | 0.432 (inactive) | -0.657 | -0.0645
COc1ccc(NN2C(C(O)c3cc(C(F)(F)F)cc(C(F)(F)F)c3)C=CC3C(=O)N(C4CCCCC4)C(=O)C32)cc1 (stereo not given) | 0.844 | 0.301 | 0.483 | 0.397 | 1.37 | 1.02 | 1.11 | -0.68 (inactive) | 1.36 | 1.67
C=CC[C@]1(C(=O)N(C)C)COC(c2ccc(OCCCO)cc2)=N1 | 1.11 | 2.23 | 0.23 | 0.744 | 0.221 | 1.83 | 1.42 | 0.233 (inactive) | 0.459 | 0.0373
COc1ccc([Si](C)(C)[C@@H]2[C@@H](CCO)O[C@]3(C(=O)N(Cc4ccccc4)c4ccc(N5C(=O)c6ccccc6Oc6ccccc65)cc43)[C@H]2C)cc1 | -0.0276 | -0.662 | -0.0962 | 0.379 | -0.236 | 0.992 | 0.671 | 0.816 (inactive) | -0.089 | -0.284
[N-]=[N+]=NCc1ccccc1C[C@]1(C(=O)N2CCOCC2)N=C(c2ccc(OCCCO)cc2)O[C@H]1c1ccccc1CN=[N+]=[N-] | 0.998 | 2.14 | 0.285 | 0.88 | 1.42 | 2.09 | 1.26 | -2.03 (inactive) | 1.5 | 0.0623
CCCCC(O)C1C=CC2C(=O)NC(=O)C2N1Nc1ccc(Cl)cc1Cl (stereo not given) | 0.439 | -0.384 | 0.0127 | 0.612 | 0.866 | 1.3 | 1.09 | 0.0812 (inactive) | 0.691 | -0.27
Cc1c(-c2ccc(-c3ccc(Cl)c(Cl)c3)o2)nc(-c2ccccc2)c2c1CO[Si]2(C(C)C)C(C)C | -0.0834 | 0.343 | -0.047 | 0.42 | -0.558 | 0.568 | 0.294 | 0.422 (inactive) | -0.324 | 0.21
C=CCOC(=O)[C@H]1[C@@H]2C(=O)O[C@@H](c3ccccc3)[C@@H](c3ccccc3)N2[C@@H](c2ccc(OCCOC(=O)[C@@H]3C[C@@H]4C(=O)N[C@@H](Cc5ccccc5)C(=O)N4[C@@H]3c3ccc(O)cc3)cc2)[C@]12C(=O)Nc1ccccc12 | -0.372 | 0.268 | -0.0713 | 0.278 | 0.217 | 0.403 | 1.21 | 0.503 (inactive) | -0.121 | -0.0645
C=CC[C@@]1(C(=O)N(C)C)N=C(c2ccc(OCCCO)cc2)O[C@@H]1c1ccccc1 | 0.733 | 1.13 | 0.0917 | 0.794 | 0.515 | 2.08 | 1.38 | -0.004 (inactive) | 0.598 | 0.109
C=C(COC)/C(=C/C[C@H](OC(=O)c1ccncc1)c1cccc(OCCO)c1)c1cnc2ccccc2c1 | -0.125 | 0.544 | -0.103 | 0.427 | 1.41 | 1.3 | 1.28 | 2.63 (inactive) | 0.841 | -0.134
COCCOC(=O)N1C(=O)[C@@]2(c3cc(C#CCCO)ccc31)[C@H](c1ccc(O)cc1)N1[C@H](c3ccccc3)[C@H](c3ccccc3)OC(=O)[C@H]1[C@@H]2C(=O)N1CCc2cc(OC)c(OC)cc2C1 | 0.0104 | 0.366 | -0.0004 | 0.525 | 1.36 | 1.04 | 1.32 | -0.994 (inactive) | 0.411 | -0.271
CC(C)C[C@@H]1NC(=O)[C@@H]2C[C@H](C(=O)O)[C@H](c3ccc(O)cc3)N2C1=O | -0.451 | 1.9 | -0.121 | 0.338 | 0.529 | 0.833 | 1.23 | -0.93 (inactive) | 0.186 | 0.0373
O=C1O[C@H](c2ccccc2)[C@H](c2ccccc2)N2[C@H]1[C@@H](C(=O)NC[C@H](O)c1ccccc1)[C@]1(C(=O)Nc3ccc(C#CCCO)cc31)[C@H]2c1ccccc1OCCO | -0.211 | 0.307 | -0.141 | 0.453 | 0.253 | 1.25 | 1.34 | -0.0302 (inactive) | 0.152 | 0.0505
COc1ccc([Si](C)(C)[C@H]2[C@H](CCn3cc([C@H](O)c4ccccc4)nn3)O[C@@]3(C(=O)N(c4ccccc4)c4ccccc43)[C@@H]2C)cc1 | -0.0662 | -0.125 | -0.137 | 0.0529 | -0.0554 | 0.44 | 0.248 | -0.805 (inactive) | -0.0512 | -0.236

Compound | composite z-score [1] | composite z-score [2] | composite z-score [3] | composite z-score [4] | composite z-score [5] | composite z-score [6] | composite z-score [7] | z-score [8] | composite z-score [9] | composite z-score [10]
COc1ccc(C#Cc2ccc3c(c2)[C@]2(C(=O)N3)[C@H](c3ccc(OCCO)cc3)N3[C@H](c4ccccc4)[C@H](c4ccccc4)OC(=O)[C@H]3[C@@H]2C(=O)O)cc1 | -0.302 | 0.478 | 0.0296 | 1.12 | 1.34 | 0.343 | 1.25 | 0.373 (inactive) | 0.29 | -0.0454
CC(C)[C@@H](C(=O)O)n1cc(-c2ccccc2)nn1 | 0.272 | 0.692 | -0.0894 | 0.779 | 0.964 | 0.648 | 1.08 | 0.736 (inactive) | 0.874 | -0.0645
C=CCOC(=O)[C@@H]1[C@H]2C(=O)O[C@H](c3ccccc3)[C@H](c3ccccc3)N2[C@H](c2ccc(OCCOC(=O)[C@H]3C[C@H]4C(=O)NCC(=O)N4[C@H]3c3ccc(O)cc3)cc2)[C@@]12C(=O)Nc1ccc(I)cc12 | -0.223 | 0.826 | -0.0834 | 0.22 | 0.948 | 0.675 | 0.86 | 1.2 (inactive) | 0.377 | -0.54
CCCCC(=C=CC[C@@H](O)c1ccc(OCCO)cc1)C[C@@H](O)c1ccccn1 | -0.0136 | 1.23 | -0.0473 | 0.314 | 0.0751 | 0.0517 | 1.15 | -0.838 (inactive) | 0.111 | 0.16
COCCOC(=O)N1C(=O)[C@@]2(c3cc(C#CCC(C(=O)OC)C(=O)OC)ccc31)[C@H](C(=O)N1CCCCCCC1)[C@H]1C(=O)O[C@H](c3ccccc3)[C@H](c3ccccc3)N1[C@@H]2c1ccccc1OCCO | 3.92 | 1.8 | 0.825 | 0.481 | 1.39 | 0.811 | 1.12 | 0.158 (inactive) | 3.34 | 2.72
C=CCC(OC(C)=O)[C@@H]1[C@@H](N(Cc2cc3ccccc3o2)C(=O)c2cccc3ccccc23)c2cc(OCCCO)ccc2N1C(=O)c1ccc2ccccc2c1 (stereo not given in full) | -0.16 | -0.267 | -0.0993 | 0.277 | -0.0361 | -0.223 | 0.272 | -4.21 (inactive) | 0.296 | -0.128
COCCOC(=O)N1C(=O)[C@@]2(c3cc(C#Cc4ccc(OC)cc4)ccc31)[C@H](C(=O)N1CCCCCCC1)[C@H]1C(=O)O[C@H](c3ccccc3)[C@H](c3ccccc3)N1[C@@H]2c1ccccc1OCCO | 3.15 | 0.486 | 0.685 | 0.265 | 1.13 | 1.29 | 1.12 | -0.575 (inactive) | 3.04 | 2.21
C=CCC(OC(C)=O)[C@@H]1[C@@H](N(Cc2cc3ccccc3o2)C(=O)Cc2ccc(OC)cc2)c2cc(OCCCO)ccc2N1C(=O)Cc1ccc(OC)cc1 (stereo not given in full) | -0.186 | 0.0357 | -0.0459 | 0.0855 | -0.144 | -0.0625 | 0.0781 | -1.19 (inactive) | -0.0586 | 0.0623
C#CCN(C/C=C/c1ccccc1)[C@H](CO[Si](C)(C)C(C)(C)C)c1ccccc1 | -0.0528 | -0.0566 | -0.0815 | -0.284 | -1.14 | -0.267 | -0.497 | -1.27 (inactive) | -0.363 | -0.0994
COc1ccc(NC(=O)O[C@H]2[C@H](OC(=O)Nc3ccc4c(c3)OCO4)[C@H](OC(=O)Nc3ccc4c(c3)OCO4)[C@@H](OC)O[C@@H]2CO)cc1 | 0.198 | 0.347 | 0.0519 | 0.739 | 0.302 | 0.978 | 0.905 | 3.53 (inactive) | 0.327 | 0.142
O=C1O[C@@H](c2ccccc2)[C@@H](c2ccccc2)N2[C@@H](c3ccc(OCCO)cc3)[C@]3(C(=O)Nc4ccc(C#CCCO)cc43)[C@@H](C(=O)Nc3nc4ccccc4s3)[C@H]12 | 0.0758 | 0.482 | -0.0316 | 0.444 | 1.03 | 1.14 | 1.07 | 0.28 (inactive) | 1.27 | -0.0241
O=C1C2C=CC(C(O)c3cccc(O)c3)N(Nc3ccccc3F)C2C(=O)N1c1ccccc1 (stereo not given) | 0.0355 | 0.74 | -0.0005 | -0.0284 | 0.0745 | 0.445 | 0.218 | 2.18 (inactive) | 0.725 | -0.437
O=C1NC(=O)C2C1C=CC(C(O)c1ccc(F)cc1)N2Nc1ccccn1 (stereo not given) | 0.22 | 0.472 | -0.0634 | 0.354 | 0.999 | 0.906 | 0.957 | 0.632 (inactive) | 0.0731 | -0.284
O=C1NC(=O)C2C1C=CC(C(O)c1cccc(O)c1)N2Nc1ccc(Cl)cc1Cl (stereo not given) | 0.312 | 0.0528 | -0.161 | 0.0569 | 1.09 | 1.08 | 0.275 | 0.203 (inactive) | 0.259 | -0.272
COc1ccccc1CN1C(=O)c2ccccc2[C@](Cc2ccccc2I)(C(=O)NCCCN(C)C)[C@@H]1c1ccc(CO)cc1 | -0.967 | -0.501 | -0.116 | 0.483 | 0.452 | 0.683 | 1.19 | -3.16 (inactive) | -0.0929 | -0.37
